This is a sample that favours compounds with a hit; in the whole collection about 2.8% have one here.
TWEAK Fn14 block = TWEAK-Fn14 signaling inhibition | TWEAK-stimulated Fn14 reporter cells, luciferase luminescence, 8 h | inhibition, % at 10 µM | actives 2% (n = 360,000) | AID 1159606; in the data active = inhibition above about 50%
LGR2 antag = inhibitors of bursicon-induced Drosophila LGR2 receptor cAMP signaling; actives 0.35% (n = 380,000); inhibition, % at 9.99 µM; HEK293 LGR2, CRE-luciferase, bursicon-stimulated, 4 h; AID 720647;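 active = drop in luminescence signal, shown as inhibition above about 50% in the replicate tests, limit read from the data, passing the limit was not always enough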;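 also: agonist challenge used bursicon conditioned medium at about half maximal strength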
PAX8 inh HTS = lowers PAX8-driven luciferase in RMG-I cells; RMG-I TPO-luciferase reporter, SteadyGlo, 24 h; inhibition, % at 12.6 µM; actives 1.2% (n = 360,000);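 active = mean replicate inhibition at least 60% with every replicate also reaching 60%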;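 also: luciferase light reporting Pax8 driven TPO promoter activity; plate controls were median of neutral control wells for no effect and mitoxantrone controls for full effect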
TROY NFkB inh = blocks TROY-dependent signaling in reporter cells | actives 0.98% (n = 360,000) | inhibition, % at 10 µM | Q293 LMP1-TROYcd NF-kB luciferase reporter, 4 h;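 active = compounds whose plate-normalised and pattern-corrected inhibition of the luciferase reporter signal at the single screening dose is 50% or more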
EWS-Fli block = inhibitors of EWS/Fli oncoprotein transcriptional activity | AID 651661 | actives 0.67% (n = 350,000) | A673 NR0B1-luciferase reporter, viability-normalised | inhibition, % at 12.6 µM;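 active = mean inhibition of at least 50% after viability correction, with every replicate also passing that limit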;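 also: firefly luciferase signal divided by Alamar Blue viability fluorescence both relative to DMSO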
* hit, by the source's call.

Results for Cc1ccc(NC(=O)/C=C/c2ccc([N+](=O)[O-])s2)cc1 ?
TWEAK Fn14 block: 50.5*; LGR2 antag: -95.3; PAX8 inh HTS: 38.8; TROY NFkB inh: 16.1

How did COc1ccc(CC(=O)N(Cc2ccccc2)c2cccc(C)c2)cc1OC do in these assays?
TWEAK Fn14 block: 8.8; LGR2 antag: 3.3; PAX8 inh HTS: -4.5; TROY NFkB inh: -4.9

Results for CCOC(=O)c1c(-c2ccccc2)csc1NC(=O)CSc1nc(N)cc(N)n1 ?
TWEAK Fn14 block: 86.4*; LGR2 antag: -7.7; PAX8 inh HTS: 18.6; TROY NFkB inh: 43.5

Results for Cc1nnc(NC(=O)c2sc3nc(-c4cccs4)cc(C(F)(F)F)c3c2N)s1 ?
TWEAK Fn14 block: 73.9*; LGR2 antag: -2.2; TROY NFkB inh: 60.4*

How did COc1ccc(CC(=O)Nc2cccc3c2CCCC3)cc1 do in these assays?
TWEAK Fn14 block: 103.7*; PAX8 inh HTS: 16.6; TROY NFkB inh: -10.0; EWS-Fli block: 10.9

Results for O=C(c1ccco1)N1CCN(C(=O)c2ccco2)C1=S ?
TWEAK Fn14 block: 50.7*; LGR2 antag: 83.0*; PAX8 inh HTS: 21.5; TROY NFkB inh: 27.2; EWS-Fli block: -9.1

What do the screens show for `CN(Cc1cn(C)nc1-c1ccc(Oc2ccccc2)cc1)Cc1cnc2ccccn12`?
TWEAK Fn14 block: 77.1*; LGR2 antag: 3.9; PAX8 inh HTS: 13.8; TROY NFkB inh: 44.1; EWS-Fli block: 25.6

Results for O=c1c(Cc2ccccc2)c(O)c2cccc3c4c(n1c23)CCCC4 ?
TWEAK Fn14 block: -2.1; LGR2 antag: -7.8; PAX8 inh HTS: -9.3; TROY NFkB inh: 54.4*; EWS-Fli block: 13.1

How did Nc1nc2ccccc2n1C(=O)c1ccc(F)cc1 do in these assays?
TWEAK Fn14 block: 61.0*; LGR2 antag: 30.8; PAX8 inh HTS: -1.2; TROY NFkB inh: 23.8; EWS-Fli block: 30.8

How did COC(=O)c1cnc(Oc2ccc(NC(=O)NC(=O)c3c(F)cccc3F)cc2)cc1C(F)(F)F do in these assays?
TWEAK Fn14 block: 6.6; LGR2 antag: -9.5; PAX8 inh HTS: 22.3; TROY NFkB inh: 13.7; EWS-Fli block: -1.6

How did N#Cc1ccc(NC(=O)Nc2ccc(Oc3ccc(NC(=O)Nc4ccc(C#N)cc4)cc3)cc2)cc1 do in these assays?
TWEAK Fn14 block: 105.3*; LGR2 antag: 32.7; PAX8 inh HTS: 72.7*; TROY NFkB inh: 61.8*; EWS-Fli block: 18.6

What do the screens show for `COc1cc(-c2cnc3c(NC=O)cc(-c4cccc(C(F)(F)F)c4)cn23)cc(OC)c1OC`?
TWEAK Fn14 block: 75.1*; LGR2 antag: 13.4; PAX8 inh HTS: 21.4; TROY NFkB inh: 39.4; EWS-Fli block: 21.0

Results for CC(=O)c1cccc(-c2ccc3c(c2)C(C)(Cc2ccccc2F)C(=O)N3)c1 (stereo unspecified) ?
TWEAK Fn14 block: 57.5*; LGR2 antag: 23.0; PAX8 inh HTS: 13.6; TROY NFkB inh: 20.3; EWS-Fli block: 8.3

How did OC[C@@H]1CC[C@@H]2O[C@H](CCc3ccc(C#CCc4ccccc4)cc3)[C@H](n3cc(-c4ccccc4)nn3)C[C@@H]2O1 do in these assays?
PAX8 inh HTS: 62.2*; EWS-Fli block: 0.9

How did COc1cccc(S(=O)(=O)N2C[C@@H](O)COC[C@H]3O[C@@H](CC(=O)N4CCCCC4)CC[C@@H]32)c1 do in these assays?
LGR2 antag: 9.5; PAX8 inh HTS: -1.9; EWS-Fli block: -2.8

What do the screens show for `CCOc1ccccc1NC(=O)CN(c1ccc(OC)cc1)S(=O)(=O)c1c(C)noc1C`?
TWEAK Fn14 block: 9.8; PAX8 inh HTS: 23.6; TROY NFkB inh: 6.3

What do the screens show for `O=C(Nc1ncc(Cc2ccc(SC(F)F)cc2)s1)c1ccc(OC(F)F)cc1`?
TWEAK Fn14 block: 13.8; PAX8 inh HTS: inconclusive; TROY NFkB inh: 16.0; EWS-Fli block: 52.7*

How did CCc1cccc(N=c2c([N+](=O)[O-])nn(-c3ccc(Cl)cc3)n2O)c1 do in these assays?
TWEAK Fn14 block: -1.3; LGR2 antag: 0.8; TROY NFkB inh: -26.7; EWS-Fli block: 6.0

How did O=C(C[C@@H]1C[C@@H]2c3cc(NC(=O)Cc4ccncc4)ccc3O[C@@H]2[C@@H](CO)O1)NCc1ccccc1 do in these assays?
LGR2 antag: 13.4; PAX8 inh HTS: 25.0; EWS-Fli block: 35.6

How did COc1ccc(NC(=S)NNc2ccc(C(=O)O)cc2)cc1 do in these assays?
TWEAK Fn14 block: 58.3*; LGR2 antag: 13.2; PAX8 inh HTS: -15.2; TROY NFkB inh: 18.9; EWS-Fli block: 0.7

What do the screens show for `CC(C)N(C[C@@H]1N[C@H](CO)[C@@H]1c1ccc(C2=CCCC2)cc1)C(=O)C1CC1`?
LGR2 antag: 0.9; EWS-Fli block: -0.1

How did C[C@H](CO)N1C[C@H](C)[C@H](CN(C)Cc2ccc3c(c2)OCO3)Oc2ccc(NC(=O)C3CCCCC3)cc2CC1=O do in these assays?
LGR2 antag: 8.6; EWS-Fli block: -1.9

What do the screens show for `NC(=O)c1ccc(NC(=O)C#Cc2ccccc2)cc1`?
TWEAK Fn14 block: 89.4*; LGR2 antag: 16.8; PAX8 inh HTS: 41.1; TROY NFkB inh: -4.9; EWS-Fli block: 12.3

Results for Cc1ccc2c(c1)c1c3n2CCN(CC(N)=O)C3CCC1 (stereo unspecified) ?
TWEAK Fn14 block: 24.1; LGR2 antag: -39.9; PAX8 inh HTS: 96.7*; TROY NFkB inh: -29.9; EWS-Fli block: 5.1

Results for COc1cccc(C(=O)Nc2ccc3ccccc3c2)c1 ?
TWEAK Fn14 block: 63.4*; LGR2 antag: inconclusive; PAX8 inh HTS: -15.7; TROY NFkB inh: 16.5; EWS-Fli block: 12.5

Results for CN1CCN(C(=O)CCN2C(=O)/C(=C\c3ccc(Cl)cc3)SC2=S)CC1 ?
TWEAK Fn14 block: 1.2; TROY NFkB inh: -17.4

How did Cc1cc(=O)n2c3ccccc3n(CC(O)CN3CCN(CCO)CC3)c2c1C#N (stereo unspecified) do in these assays?
TWEAK Fn14 block: 68.1*; LGR2 antag: 1.5; PAX8 inh HTS: 4.2; TROY NFkB inh: 2.0; EWS-Fli block: -5.3

What do the screens show for `COc1ccccc1C#Cc1ccc([C@H]2[C@@H](C#N)N(C(=O)C3CCC3)[C@@H]2CO)cc1`?
LGR2 antag: 8.4; PAX8 inh HTS: 3.9; EWS-Fli block: -1.0

How did Cc1ccc(S(=O)(=O)c2c(N)n(CCC(C)C)c3nc4ccccc4nc23)cc1 do in these assays?
TWEAK Fn14 block: 44.3; TROY NFkB inh: 73.3*

How did c1ccc(CNc2c3ccccc3nc3ccccc23)cc1 do in these assays?
TWEAK Fn14 block: -29.8; LGR2 antag: -9.5; PAX8 inh HTS: 13.2; TROY NFkB inh: -56.6; EWS-Fli block: 15.4

What do the screens show for `COc1cccc2cc(-c3csc(NC(=O)CCC(=O)NCCCN4CCC(C)CC4)n3)c(=O)oc12`?
TWEAK Fn14 block: 59.3*; LGR2 antag: -2.3; PAX8 inh HTS: -5.8; TROY NFkB inh: 20.8; EWS-Fli block: 32.5

Results for COC(=O)C1CCN(C(=O)CCCOc2ccccc2)CC1 ?
TWEAK Fn14 block: 50.6*; PAX8 inh HTS: -81.7; TROY NFkB inh: -5.3

How did C[C@@H]1CN([C@H](C)CO)C(=O)c2cc(C3=CCCC3)cnc2O[C@H]1CN(C)C(=O)CN(C)C do in these assays?
LGR2 antag: -3.4; EWS-Fli block: -8.9

How did C[C@H](CO)N1C[C@H](C)[C@@H](CN(C)S(=O)(=O)c2cn(C)cn2)OCCCC[C@H](C)Oc2ccc(NS(=O)(=O)c3ccc(Cl)cc3)cc2C1=O do in these assays?
LGR2 antag: 13.6; PAX8 inh HTS: 8.8; EWS-Fli block: 4.0

How did O=C(NCC[C@@H]1CC[C@H](NS(=O)(=O)c2ccc(Cl)cc2)[C@H](CO)O1)c1ccc2c(c1)OCO2 do in these assays?
LGR2 antag: -1.6
